Laboratory results reported in PubChem BioAssay (EPA / NIEHS).
Results filed as inconclusive are left out. Calls of active or inactive are those of the source. The calls were made as follows: active = hit-call score of the fitted dose curve at least 0.9, where 1 is the maximum; inconclusive = response in the unintended direction; inactive = score below 0.9.

Tests used:
[1] = Tanguay_ZF_120hpf_SNOU_legacy: (Legacy) Oregon State University Tanguay Lab 120 Hour Post-fertilization zebrafish Assay for Snout Malformation (AID 2283637)
Method in brief: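 Tropical 5D wild-type zebrafish embryos, dechorionated with pronase at 4 hpf, were exposed singly from 6 hpf to 120 hpf statically at 28C in 0.64% DMSO. Snout malformation was scored present/absent by brightfield microscopy, fitted against DMSO.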

[2] = Tanguay_ZF_120hpf_OTIC_legacy: (Legacy) Oregon State University Tanguay Lab 120 Hour Post-fertilization zebrafish Assay for Otic Vesicle Malformation (AID 2283639)
Method in brief: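 Tropical 5D wild-type zebrafish embryos statically exposed in 0.64% DMSO at 28C until 120 hpf; 5uM trimethyltin chloride as positive control. Otic vesicle malformation scored present/absent by brightfield; dead embryos not scored; gain fitted versus DMSO.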

[3] = Tanguay_ZF_120hpf_PE_legacy: (Legacy) Oregon State University Tanguay Lab 120 Hour Post-fertilization zebrafish Assay for Pericardial Edema (AID 2283640)
Method in brief: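 Zebrafish larvae are exposed from early development to 120 hpf at 28C, with 0.64% DMSO final. Each surviving larva receives a yes/no pericardial edema call by brightfield imaging, analysed relative to the DMSO baseline.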

[4] = Tanguay_ZF_120hpf_BRAI_legacy: (Legacy) Oregon State University Tanguay Lab 120 Hour Post-fertilization zebrafish Assay for Brain Malformation (AID 2283641)
Method in brief: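 Static exposure of staged wild-type embryos until 120 hpf, kept at 28C with light excluded and final DMSO of 0.64% (vol/vol). Presence or absence of brain malformation was noted under brightfield; mortality precluded scoring.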

[5] = Tanguay_ZF_120hpf_SOMI_legacy: (Legacy) Oregon State University Tanguay Lab 120 Hour Post-fertilization zebrafish Assay for Somite Malformation (AID 2283647)
Method in brief: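 Somitogenesis defects are recorded as binary calls in whole larvae at 120 hpf after continuous static chemical exposure starting at 6 hpf in dechorionated 5D embryos. DMSO serves as negative control and baseline.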

[6] = Tanguay_ZF_120hpf_PIG_legacy: (Legacy) Oregon State University Tanguay Lab 120 Hour Post-fertilization zebrafish Assay for Pigmentation Malformation (AID 2283650)
Method in brief: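 Tropical 5D wild-type zebrafish embryos, dechorionated with pronase at 4 hpf, were exposed singly from 6 hpf to 120 hpf statically at 28C in sealed, dark plates with 0.64% DMSO; pigmentation scored present/absent by brightfield microscopy, fitted against DMSO.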

[7] = Tanguay_ZF_120hpf_CIRC_legacy: (Legacy) Oregon State University Tanguay Lab 120 Hour Post-fertilization zebrafish Assay for Circulatory Malformation (AID 2283651)
Method in brief: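 Dechorionated wild-type 5D zebrafish embryos, one per well, statically exposed from 6 to 120 hpf at 28C with 0.64% DMSO; circulatory malformation scored present/absent by brightfield microscopy at 120 hpf, dead embryos excluded.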

[8] = Tanguay_ZF_120hpf_SWIM_legacy: (Legacy) Oregon State University Tanguay Lab 120 Hour Post-fertilization zebrafish Assay for Swim Bladder Malformation (AID 2283654);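 also: swim bladder malformation in each larva scored yes or no under brightfield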
Method in brief: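 Dechorionated Tropical 5D wild-type embryos, placed singly from 6 hpf, were statically exposed at 28C to 120 hpf with 0.64% DMSO final; swim bladder malformation was scored present/absent by brightfield microscopy, gain of signal relative to DMSO controls.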

[9] = Tanguay_ZF_120hpf_TRUN_legacy: (Legacy) Oregon State University Tanguay Lab 120 Hour Post-fertilization zebrafish Assay for Truncated Body (AID 2283655)
Method in brief: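 Single dechorionated zebrafish embryos received test chemical from 6 hpf in 0.64% DMSO, kept at 28C. At 120 hpf, brightfield inspection noted any truncated body.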

[10] = Tanguay_ZF_120hpf_NC_legacy: (Legacy) Oregon State University Tanguay Lab 120 Hour Post-fertilization zebrafish Assay for Notochord and Tail Malformation (AID 2283656)
Method in brief: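 Dechorionated Tropical 5D wild-type zebrafish embryos, one per well from 6 hpf, statically exposed to 120 hpf at 28C in 0.64% DMSO final. Notochord distortion scored present/absent by brightfield; dead embryos excluded.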

[11] = read-out: ABC Transporter (ABCB1), ABCB1 (gene 5243); assay: CLD_ABCB1_6hr: CellzDirect (CLD) Gene Expression Assay for ABC Transporter (ABCB1) at 6 hours (AID 2283659);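 also: hits raise ABCB1 transcript above the DMSO vehicle baseline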
Method in brief: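 Primary human hepatocytes (two donor preparations) dosed daily for two days with chemicals at multiple concentrations, 0.2% DMSO vehicle; harvested 6 h post-dose. ABCB1 mRNA induction quantified by qNPA chemiluminescence; gain-of-signal fitted versus DMSO.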

[12] = read-out: Broad substrate specificity ATP-binding cassette transporter ABCG2 (Homo sapiens) (UniProt Q9UNQ0); assay: CLD_ABCG2_6hr: CellzDirect (CLD) Gene Expression Assay for ABC Transporter (ABCG2) at 6 hours (AID 2283660)
Method in brief: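 Primary human hepatocytes dosed daily with chemicals at multiple concentrations (0.2% DMSO vehicle), harvested 6 h after dosing. ABCG2 mRNA induction read by quantitative nuclease protection assay (qNPA) chemiluminescence; gain of signal fitted against DMSO baseline.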

[13] = read-out: xenobiotic metabolism (CYP1A1), CYP1A1 (gene 1543); assay: CLD_CYP1A1_6hr: CellzDirect (CLD) Gene Expression Assay for xenobiotic metabolism (CYP1A1) at 6 hours (AID 2283661);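 as to AC50: potency for transcript induction above DMSO vehicle baseline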
Method in brief: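 Primary human hepatocytes from two donors, compound versus 0.2% DMSO vehicle. CYP1A1 mRNA measured 6 h after dosing by quantitative nuclease protection assay with chemiluminescent read-out; induction fitted relative to DMSO, cytotoxicity flagged by microscopy.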

[14] = Tanguay_ZF_120hpf_JAW_legacy: (Legacy) Oregon State University Tanguay Lab 120 Hour Post-fertilization zebrafish Assay for Jaw Malformation (AID 2283638)
Method in brief: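 Wild-type 5D embryos, chorion removed at 4 hpf, dosed singly from 6 hpf; 28C static, sealed, foil-covered, to 120 hpf. Endpoint: jaw defect yes/no (brightfield); mortality excludes scoring.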

[15] = Tanguay_ZF_120hpf_CFIN_legacy: (Legacy) Oregon State University Tanguay Lab 120 Hour Post-fertilization zebrafish Assay for Caudal Fin Malformation (AID 2283649)
Method in brief: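 Single dechorionated 5D wild-type embryos are dosed at 6 hpf (final DMSO 0.64%) and held statically at 28C. Caudal fin malformation is recorded as present or absent at 120 hpf under brightfield, excluding dead embryos.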

[16] = Tanguay_ZF_120hpf_PFIN_legacy: (Legacy) Oregon State University Tanguay Lab 120 Hour Post-fertilization zebrafish Assay for Pectoral Fin Malformation (AID 2283648);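 also: each larva judged yes or no for fin defect by brightfield with dead larvae skipped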
Method in brief: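 Tropical 5D wild-type embryos, dechorionated with pronase at 4 hpf, were placed singly in wells at 6 hpf and statically exposed until 120 hpf at 28C, sealed and dark, with 0.64% (vol/vol) final DMSO; pectoral fin malformation scored present/absent.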

Chain of Broad substrate specificity ATP-binding cassette transporter ABCG2 (Homo sapiens) (Q9UNQ0 whole entry, looked up): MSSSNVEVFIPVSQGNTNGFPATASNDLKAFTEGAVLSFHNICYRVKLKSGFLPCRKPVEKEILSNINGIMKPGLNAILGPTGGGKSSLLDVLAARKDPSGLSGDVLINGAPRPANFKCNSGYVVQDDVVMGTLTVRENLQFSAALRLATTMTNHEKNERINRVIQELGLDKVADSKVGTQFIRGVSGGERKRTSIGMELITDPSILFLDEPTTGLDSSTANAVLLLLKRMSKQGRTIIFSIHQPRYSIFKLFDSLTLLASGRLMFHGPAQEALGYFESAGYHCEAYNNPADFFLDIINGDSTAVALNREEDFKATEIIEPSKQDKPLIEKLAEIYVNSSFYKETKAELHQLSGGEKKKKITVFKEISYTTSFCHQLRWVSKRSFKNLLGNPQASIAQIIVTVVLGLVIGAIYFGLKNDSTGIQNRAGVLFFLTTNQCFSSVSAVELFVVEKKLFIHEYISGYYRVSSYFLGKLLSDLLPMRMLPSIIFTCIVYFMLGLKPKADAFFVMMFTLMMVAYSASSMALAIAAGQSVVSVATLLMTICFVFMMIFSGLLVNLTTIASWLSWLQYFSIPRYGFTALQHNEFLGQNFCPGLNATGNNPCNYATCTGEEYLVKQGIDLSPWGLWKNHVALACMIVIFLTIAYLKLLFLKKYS

Row | Compound | outcome [1] | outcome [2] | outcome [3] | outcome [4] | outcome [5] | outcome [6] | outcome [7] | outcome [8] | outcome [9] | outcome [10] | outcome [11] | outcome [12] | outcome [13] | outcome [14] | outcome [15] | outcome [16] | AC50 [13]
1 | CC(C)N(C(=O)SCC(Cl)=C(Cl)Cl)C(C)C | inactive | inactive | inactive | inactive | inactive | inactive | inactive | inactive | inactive | inactive | inactive | inactive | inactive |  |  |  | 
2 | CCOC(=O)COc1cc(-c2nn(C)c(OC(F)F)c2Cl)c(F)cc1Cl |  | inactive |  | inactive | inactive | inactive | inactive |  | inactive | inactive | inactive |  |  | inactive | inactive |  | 
3 | CCOP(=S)(OCC)Oc1cc(C)nc(C(C)C)n1 | inactive | inactive | inactive |  |  | inactive | inactive |  | inactive | inactive | inactive | inactive |  |  | inactive | inactive | 
4 | C#CC(C)(C)NC(=O)c1cc(Cl)cc(Cl)c1 |  | inactive | inactive |  | inactive | inactive | inactive | inactive |  | inactive | inactive | inactive |  | inactive | inactive |  | 
5 | CCCCSP(=O)(SCCCC)SCCCC | inactive | inactive | inactive | inactive | inactive | inactive | inactive | inactive | inactive |  | inactive | inactive |  |  | inactive | inactive | 
6 | CC1=NNC(=O)N(/N=C/c2cccnc2)C1 | inactive | inactive | inactive | inactive | inactive |  | inactive | inactive | inactive | inactive | inactive | inactive |  | inactive | inactive |  | 
7 | CN(C)[C@@H]1C(=O)C(C(N)=O)=C(O)[C@@]2(O)C(=O)C3=C(O)c4c(O)cccc4[C@@](C)(O)[C@H]3[C@H](O)[C@@H]12 | inactive | inactive | inactive | inactive | inactive |  | inactive |  | inactive | inactive | inactive | inactive |  | inactive | inactive |  | 
8 | CNc1cnn(-c2cccc(C(F)(F)F)c2)c(=O)c1Cl | inactive |  | inactive | inactive | inactive | inactive | inactive | inactive | inactive |  | inactive | inactive |  | inactive | inactive | inactive | 3.97 µM (active)
9 | CCCSP(=O)(OCC)SCCC | inactive | inactive | inactive |  | inactive | inactive | inactive | inactive | inactive | inactive | inactive | inactive |  | inactive | inactive | inactive | 
